Each structure is given as a SMILES string. “And” between values parts separate entries of the source, which are not always exact repeats. Identical values can stand only once. Values without a mark were called inactive. The source made the active and inactive calls.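 The calls were made as follows: active = thallium flux through the channel raised or lowered by more than 3 SD from vehicle-only wells, actives on both sides; inactive = the rest.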

Assay in all cases: BK channel mutant inhibitors and activators – cell-based, U2OS BacMam, thallium flux, beta subunits, selectivity assay, profiling panel (AID 1259406);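 also: initial slope of Thallos dye fluorescence rise after thallium is added; log ratio against the mean of 0.3% DMSO vehicle wells on the same plate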
The test system of one test is F380Y/beta2Delta. As to conditions: U2OS BacMam BK variants, at 30 µM.
A further test relates to F380Y/beta4. As to conditions: U2OS BacMam BK variants, at 30 µM.
Test [1] deals with Calcium-activated potassium channel subunit alpha-1 (Homo sapiens) + Leucine-rich repeat-containing protein 26 (Homo sapiens) (UniProt Q12791+Q2I0M4). Conditions: U2OS BacMam BK variants, F380Y/Slo1WT/gamma1, at 30 µM.
Chain of Calcium-activated potassium channel subunit alpha-1 (Homo sapiens) + Leucine-rich repeat-containing protein 26 (Homo sapiens) (Q2I0M4 whole entry, looked up, one chain of several): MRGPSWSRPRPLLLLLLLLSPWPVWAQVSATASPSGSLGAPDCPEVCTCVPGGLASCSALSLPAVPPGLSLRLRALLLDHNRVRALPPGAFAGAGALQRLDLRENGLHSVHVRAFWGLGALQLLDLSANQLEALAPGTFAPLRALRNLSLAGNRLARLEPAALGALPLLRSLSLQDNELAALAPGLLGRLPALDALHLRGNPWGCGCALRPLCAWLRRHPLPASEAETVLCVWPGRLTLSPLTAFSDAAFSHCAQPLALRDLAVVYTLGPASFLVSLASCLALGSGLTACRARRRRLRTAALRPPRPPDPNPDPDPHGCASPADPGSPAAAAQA
Another test has as its system R275C. Conditions: U2OS BacMam BK variants, at 30 µM.
In another test the test system is R275C/beta1. As to conditions: U2OS BacMam BK variants, at 30 µM.
Another test relates to R275C/beta2Delta. As to conditions: U2OS BacMam BK variants, at 30 µM.
Another test has as its system R275C/beta4. As to conditions: U2OS BacMam BK variants, at 30 µM.
Another test concerns R275C/Slo1WT/beta2. As to conditions: U2OS BacMam BK variants, at 30 µM.

With `CCCOc1ccc(C(=O)OCCN(CC)CC)cc1N`, the log fold change Tl+ flux with F380Y/beta2Delta is 0.0489; in the test with F380Y/beta4, 0.0262; in test [1] it was 0.00339; with R275C, 0.0442; with R275C/beta1, -0.0232; in the test on R275C/beta2Delta it was 0.0224. The log fold change Tl+ flux is 0.00943 in the test with R275C/beta4 and -0.0584 in the test on R275C/Slo1WT/beta2.
`CC(Oc1c(Cl)cccc1Cl)C1=NCCN1` (stereo not given): the log fold change Tl+ flux in the test with F380Y/beta2Delta was -0.00369; in the test with F380Y/beta4 it was 0.0154; in test [1], 0.00177; in the test on R275C, -0.0395; in the test on R275C/beta1, 0.0393; in the test on R275C/beta2Delta, 0.00761. Further, the log fold change Tl+ flux is 0.0269 in the test on R275C/beta4 and 0.0415 in the test with R275C/Slo1WT/beta2.
As for `CCOC(=O)C1=C(C)NC(C)=C(C(=O)OC)C1c1cccc(Cl)c1Cl` (stereo not given), the log fold change Tl+ flux is -0.162 (active) with F380Y/beta2Delta; -0.261 (active) with F380Y/beta4; 0.00637 in test [1]; -0.00728 with R275C; -0.0274 in the test with R275C/beta1; 0.0156 in the test on R275C/beta2Delta. The values for the log fold change Tl+ flux in the test with R275C/beta4 and with R275C/Slo1WT/beta2 were 0.114 and -0.0293, respectively.
As for `C[C@@H]1C[C@H]2[C@@H]3CCC4=CC(=O)C=C[C@]4(C)[C@@]3(F)[C@@H](O)C[C@]2(C)[C@H]1C(=O)CO`, the log fold change Tl+ flux with F380Y/beta2Delta was 0.0651; with F380Y/beta4, 0.0601; in test [1] it was 0.0369; in the test with R275C it was -0.061; in the test on R275C/beta1, 0.178 (active); in the test with R275C/beta2Delta it was 0.0622. The log fold change Tl+ flux is 0.0336 with R275C/beta4 and 0.0113 with R275C/Slo1WT/beta2.
With `NS(=O)(=O)c1cc(C(=O)O)c(NCc2ccco2)cc1Cl`, the log fold change Tl+ flux in the test on F380Y/beta2Delta is -0.0211; in the test on F380Y/beta4, 0.0269; in test [1], -0.028; with R275C, -0.0468; with R275C/beta1, -0.0154; in the test with R275C/beta2Delta, -0.0184. Further, the results for the log fold change Tl+ flux in the test with R275C/beta4 and in the test with R275C/Slo1WT/beta2 were 0.000317 and 0.0743, respectively.
With `Cc1[nH]c(=O)c(C#N)cc1-c1ccncc1`, the log fold change Tl+ flux in the test on F380Y/beta2Delta was -0.015; in the test with F380Y/beta4, -0.0201; in test [1] it was 0.0127; in the test on R275C, -0.0168; with R275C/beta1 it was -0.000763; in the test with R275C/beta2Delta it was 0.0393. Besides, the log fold change Tl+ flux in the test with R275C/beta4 is 0.0209; in the test with R275C/Slo1WT/beta2, 0.0443.
With `Cc1cn([C@H]2C=C[C@@H](CO)O2)c(=O)[nH]c1=O`, the log fold change Tl+ flux was 0.00122 and 0.00603 in the test with F380Y/beta2Delta; -0.027 and 0.00706 in the test on F380Y/beta4; 0.0426 and -0.00611 in test [1]; -0.1 and -0.00698 in the test on R275C; -0.02 and 0.0272 in the test with R275C/beta1; -0.0201 and 0.00371 in the test on R275C/beta2Delta. Further, the log fold change Tl+ flux in the test with R275C/beta4 is 0.0202 and -0.00131; in the test on R275C/Slo1WT/beta2 it was 0.0395 and 0.0392.
`O=C(NCCO[N+](=O)[O-])c1cccnc1`: the log fold change Tl+ flux was -0.00246 in the test on F380Y/beta2Delta; 0.013 in the test on F380Y/beta4; 0.000443 in test [1]; -0.059 in the test on R275C; -0.0194 in the test on R275C/beta1; 0.000208 with R275C/beta2Delta. Further, the log fold change Tl+ flux was 0.0335 with R275C/beta4 and -0.00283 with R275C/Slo1WT/beta2.
Consider `Cc1cnc(NC(=O)C2=C(O)c3ccccc3S(=O)(=O)N2C)s1`, for which the log fold change Tl+ flux in the test on F380Y/beta2Delta was 0.0267; with F380Y/beta4 it was 0.0475; in test [1], 0.0367; in the test with R275C, -0.0331; in the test with R275C/beta1, 0.00607; in the test on R275C/beta2Delta it was 0.00306. Also, the log fold change Tl+ flux with R275C/beta4 was 0.00145; with R275C/Slo1WT/beta2 it was 0.0334.
`C[C@]12C[C@H](O)[C@H]3[C@@H](CCC4=CC(=O)CC[C@@]43C)[C@@H]1CC[C@@H]2C(=O)CO`: the log fold change Tl+ flux was -0.00742 in the test on F380Y/beta2Delta; 0.0166 in the test on F380Y/beta4; 0.0373 in test [1]; -0.04 in the test with R275C; 0.00127 with R275C/beta1; 0.0285 with R275C/beta2Delta. The log fold change Tl+ flux in the test on R275C/beta4 is 0.0631; in the test with R275C/Slo1WT/beta2, 0.00421.
Consider `NS(=O)(=O)Cc1noc2ccccc12`, for which the log fold change Tl+ flux is -0.0343 in the test on F380Y/beta2Delta; -0.0562 in the test on F380Y/beta4; 0.00637 in test [1]; -0.021 with R275C; 0.0189 with R275C/beta1; -0.0477 in the test on R275C/beta2Delta. Moreover, the results for the log fold change Tl+ flux in the test on R275C/beta4 and in the test on R275C/Slo1WT/beta2 were 0.00838 and -0.0027, respectively.
`NC1CCN(c2nc3c(cc2F)c(=O)c(C(=O)O)cn3-c2ccc(F)cc2F)C1` (stereo not given): the log fold change Tl+ flux was -0.101 in the test on F380Y/beta2Delta; 0.00828 in the test with F380Y/beta4; 0.0186 in test [1]; -0.0155 in the test with R275C; -0.00647 with R275C/beta1; -0.0395 in the test with R275C/beta2Delta. Moreover, the log fold change Tl+ flux with R275C/beta4 was -0.0109; with R275C/Slo1WT/beta2 it was 0.0163.
`CC(Cc1ccccc1)(NC(=O)CN)c1ccccc1` (stereo not given): the log fold change Tl+ flux was 0.0679 with F380Y/beta2Delta; 0.0357 in the test on F380Y/beta4; -0.0139 in test [1]; 0.0158 in the test with R275C; 0.0479 in the test on R275C/beta1; 0.036 in the test on R275C/beta2Delta. For the same compound, the log fold change Tl+ flux in the test with R275C/beta4 is 0.0184; in the test on R275C/Slo1WT/beta2, -0.037.
As for `O=C(O)CCNC(=O)c1ccc(N=Nc2ccc(O)c(C(=O)O)c2)cc1`, the log fold change Tl+ flux with F380Y/beta2Delta is -0.00246; with F380Y/beta4, 0.0201; in test [1], 0; in the test with R275C, -0.0367; with R275C/beta1, 0.0608; in the test with R275C/beta2Delta, 0.0174. Also, the log fold change Tl+ flux with R275C/beta4 was 0.00146; in the test with R275C/Slo1WT/beta2, 0.0188.
For the compound `Cn1c(NCCN(CCO)CCCc2ccc([N+](=O)[O-])cc2)cc(=O)n(C)c1=O`, the log fold change Tl+ flux with F380Y/beta2Delta is -0.007; with F380Y/beta4 it was -0.0379; in test [1] it was 0.0127; in the test with R275C, -0.128 (active); in the test with R275C/beta1, -0.0368; in the test with R275C/beta2Delta, 0.012. Besides, the results for the log fold change Tl+ flux with R275C/beta4 and with R275C/Slo1WT/beta2 were -0.00107 and 0.0338, respectively.

Values taken from PubChem BioAssay.
